Laboratory results taken from PubChem BioAssay (Tox21).
Inconclusive results are not listed. Entries that show only a call come without a potency. Activity calls are given as the source filed them. Unless noted, calls follow the shape of the dose curve; as a rule, active = well fitted curve in the direction sought with a large enough effect in the repeat runs; inconclusive = weak or mixed curves; inactive = no such curve, though single readings can be large; an effect the other way counts as inactive or inconclusive.

Key:
[1] = target: Retinoic acid receptor RXR-alpha (Homo sapiens) (UniProt P19793); assay: qHTS assay to identify small molecule agonists of the RXR signaling pathway (AID 1159527; calls by dose curve; also: nearly all actives have a fitted effect of over 35% in size)
Outline: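 Cells plated at 2,000/well, rested 5 hr at 37 C, pin-dosed with DMSO compound solutions, incubated 16 hr, then loaded with B/G FRET substrate for 2 hr at RT before dual-emission fluorescence reading.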

[2] = qHTS assay to identify small molecule agonists of the RXR signaling pathway - cell viability counter screen (AID 1159529);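 also: HEK 293T cells carrying an RXR-alpha UAS beta-lactamase reporter; nearly all actives have a fitted effect of over 50% in size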
Outline: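 Steps: seed RXR-alpha-UAS-bla HEK 293T cells in assay medium containing 2% charcoal-stripped FBS; incubate 5 hr; add compounds in DMSO; incubate 16 hr at 37 C; after the bla read, add CellTiter-Glo and read luminescence at 30 min.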

[3] = qHTS assay to identify small molecule antagonists of the retinoid acid receptor (RAR) signaling pathway - cell viability counter screen (AID 1159551); also: nearly all actives have a fitted effect of over 35% in size
Outline: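 ATP-based viability, C3RL4 cells, 6 h at 37 C with 1 uM final retinol co-added after compound; luminescence read 30 min post CellTiter-Glo, RT.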

[4] = qHTS assay to identify small molecule antagonists of the retinoic acid receptor (RAR) signaling pathway (AID 1159552; also: nearly all actives have a fitted effect of over 50% in size)
Outline: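 Retinol at 1 uM final stimulated RARE-luciferase expression in C3RL4 cells exposed to test compounds for 6 hr at 37 C. Reduced luminescence, read 30 min after detection reagent, indicated pathway antagonism.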

[5] = qHTS assay to identify small molecule agonists of the retinoic acid receptor (RAR) signaling pathway (AID 1159553); settings: C3RL4 RARE luciferase reporter, agonist, 6 h; activation: at 73.3 µM (top of the series); also: potency is read from the fitted curve at half-maximal effect
Outline: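 Quantitative high-throughput format: the Tox21 10K library was tested on C3RL4 RARE-luciferase cells for 6 hr at 37 C and 5% CO2, with luminescence measured after a 30 min room-temperature reagent step.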

[6] = target: Luciferin 4-monooxygenase (Photinus pyralis) (UniProt P08659); assay: qHTS assay to identify small molecule inhibitors of firefly luciferase (AID 1224835); also: nearly all actives have a fitted effect of over 25% in size
Outline: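 Quantitative HTS format; KM concentrations of both substrates. Purified P. pyralis FLuc activity quantified from luminescence images.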

[7] = qHTS assay to identify small molecule agonists of the constitutive androstane receptor (CAR) signaling pathway - cell viability counter screen (AID 1224836); also: nearly all actives have a fitted effect of over 45% in size
Outline: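 Cells were seeded and incubated 4 hrs. Compounds were added across 15 concentrations together with PK11195 at 0.75 uM final. Plates were incubated 23 hrs at 37 C. CellTiter-Fluor was added and fluorescence measured.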

[8] = qHTS assay to identify small molecule antagonists of the constitutive androstane receptor (CAR) signaling pathway - cell viability counter screen (AID 1224837); also: nearly all actives have a fitted effect of over 45% in size
Outline: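 Cells are seeded, rested 4 hr at 37 C/5% CO2, dosed with compound (15-point series) and 50 nM CITCO, incubated a further 23 hr, and then CellTiter-Fluor reagent is added before fluorescence is read. The line is HepG2 with stable hCAR and CYP2B6-2.2kb.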

[9] = target: Nuclear receptor subfamily 1 group I member 3 (Homo sapiens) (UniProt Q14994); assay: qHTS assay to identify small molecule antagonists of the constitutive androstane receptor (CAR) signaling pathway (AID 1224838);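 also: HepG2 cells stably expressing hCAR with CYP2B6 luciferase reporter stimulated by CITCO; nearly all actives have a fitted effect of over 40% in size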
Outline: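 Luminescence from a CYP2B6-2.2kb promoter reporter in hCAR-expressing HepG2 cells reflects CAR signaling. Cells received compounds at 15 concentrations and 50 nM CITCO (final), then incubated 24 h at 37 C/5% CO2.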

[10] = target: Nuclear receptor subfamily 1 group I member 3 (Homo sapiens) (UniProt Q14994); assay: qHTS assay to identify small molecule agonists of the constitutive androstane receptor (CAR) signaling pathway (AID 1224839); also: nearly all actives have a fitted effect of over 15% in size; also: potency is read from the fitted curve at half-maximal effect;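 as to activation: HepG2 cells stably carrying human CAR and a CYP2B6 luciferase reporter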
Outline: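 Cells were plated and incubated 4 hrs, then dosed with compounds at 15 concentrations. PK11195 was added to 0.75 uM final. After 24 hrs at 37 C, luciferase luminescence was measured.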

[11] = qHTS assay to identify small molecule antagonists of the estrogen related receptor signaling pathway with the pleiotropic PPARgamma coactivator (PGC) from Tox21 10K library - cell viability counter screen (AID 1224840; active = well fitted cell-killing curve with a large enough effect in the repeat runs, not every such curve was filed as active; also: nearly all actives have a fitted effect of over 40% in size)
Outline: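 Cell viability is measured by CellTiter-Fluor fluorescence in PGC/ERR cells that receive compounds after a 6-hour attachment period and are then incubated 17.5 hours at 37 C.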

[12] = qHTS assay to identify small molecule antagonists of the estrogen related receptor (ERR) signaling pathway from Tox21 library - cell viability counter screen (AID 1224834); also: nearly all actives have a fitted effect of over 30% in size
Outline: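 Compounds in DMSO were pinned onto ERR cells that had been incubated for 6 h, and the plates were held at 37 C for 17.5 h. CellTiter-Fluor reagent was then added and fluorescence was measured after 30 min.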

[13] = qHTS assay to identify small molecule antagonists of the estrogen related receptor signaling pathway with the pleiotropic PPARgamma coactivator (PGC) from Tox21 10K library (AID 1224841; call rule not given here; also: actives are mostly falling curves and most rising ones were filed inactive; nearly all actives have a fitted effect of over 50% in size)
Outline: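 Cells stably carrying the PGC/ERR reporter, seeded at 2,000 per well, received pin-transferred compounds 6 h post-plating. Exposure lasted 18 h at 37 C. Signal: One-Glo luminescence.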

[14] = qHTS assay to identify small molecule agonists of the estrogen related receptor signaling pathway with the pleiotropic PPARgamma coactivator (PGC) from Tox21 10K library (AID 1224842); also: nearly all actives have a fitted effect of over 15% in size
Outline: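 PGC/ERR reporter cells (NTP line) were seeded 2,000 per well, rested 6 h at 37 C/5% CO2, then pin-dosed with compounds in DMSO for 18 h at 37 C; luciferase read by One-Glo luminescence after 30 min at room temperature.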

Retinoic acid receptor RXR-alpha (Homo sapiens), sequence (P19793 whole entry, looked up): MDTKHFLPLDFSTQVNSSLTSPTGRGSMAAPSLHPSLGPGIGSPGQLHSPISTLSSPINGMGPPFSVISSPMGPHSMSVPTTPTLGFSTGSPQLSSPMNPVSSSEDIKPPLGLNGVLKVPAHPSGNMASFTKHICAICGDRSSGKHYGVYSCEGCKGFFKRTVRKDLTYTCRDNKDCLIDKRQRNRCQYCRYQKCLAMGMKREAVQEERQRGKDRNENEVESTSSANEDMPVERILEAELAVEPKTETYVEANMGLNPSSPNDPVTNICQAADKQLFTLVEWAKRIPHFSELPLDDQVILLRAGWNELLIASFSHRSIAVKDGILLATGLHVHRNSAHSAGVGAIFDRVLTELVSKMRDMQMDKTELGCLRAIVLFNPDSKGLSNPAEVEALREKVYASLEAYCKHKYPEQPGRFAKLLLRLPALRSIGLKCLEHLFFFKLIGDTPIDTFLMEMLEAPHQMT
Nuclear receptor subfamily 1 group I member 3 (Homo sapiens), sequence (Q14994 whole entry, looked up): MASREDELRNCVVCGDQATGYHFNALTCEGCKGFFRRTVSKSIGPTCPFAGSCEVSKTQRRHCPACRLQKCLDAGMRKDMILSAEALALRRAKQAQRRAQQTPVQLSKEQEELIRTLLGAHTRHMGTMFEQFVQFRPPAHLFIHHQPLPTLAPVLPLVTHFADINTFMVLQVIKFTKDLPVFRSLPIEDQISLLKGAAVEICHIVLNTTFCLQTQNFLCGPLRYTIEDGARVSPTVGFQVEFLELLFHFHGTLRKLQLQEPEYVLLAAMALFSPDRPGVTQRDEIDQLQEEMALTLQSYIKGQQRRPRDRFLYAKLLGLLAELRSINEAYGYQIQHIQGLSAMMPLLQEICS
Luciferin 4-monooxygenase (Photinus pyralis), sequence (P08659 whole entry, looked up): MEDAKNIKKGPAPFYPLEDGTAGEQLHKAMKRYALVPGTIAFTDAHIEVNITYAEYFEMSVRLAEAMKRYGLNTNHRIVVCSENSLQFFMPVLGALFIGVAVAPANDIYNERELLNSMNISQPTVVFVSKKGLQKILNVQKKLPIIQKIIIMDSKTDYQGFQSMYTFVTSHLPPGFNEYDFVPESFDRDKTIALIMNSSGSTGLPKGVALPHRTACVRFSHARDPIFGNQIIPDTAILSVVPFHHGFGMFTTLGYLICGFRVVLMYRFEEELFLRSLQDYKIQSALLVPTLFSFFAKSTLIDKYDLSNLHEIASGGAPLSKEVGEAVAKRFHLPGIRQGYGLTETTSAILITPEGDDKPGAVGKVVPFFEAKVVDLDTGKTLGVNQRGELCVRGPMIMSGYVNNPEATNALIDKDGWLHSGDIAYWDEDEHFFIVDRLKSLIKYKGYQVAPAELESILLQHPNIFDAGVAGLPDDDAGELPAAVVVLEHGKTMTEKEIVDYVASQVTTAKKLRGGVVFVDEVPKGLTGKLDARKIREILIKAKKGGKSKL

| SMILES | Potency [1] | Potency [2] | Potency [3] | Potency [4] | Potency [5] | Potency [6] | Potency [7] | Potency [8] | Potency [9] | Potency [10] | Potency [11] | Potency [12] | Potency [13] | Potency [14] |
| --- | --- | --- | --- | --- | --- | --- | --- | --- | --- | --- | --- | --- | --- | --- |
| C=COCC(C)C | inactive | inactive | inactive | inactive | inactive | inactive | inactive | inactive | inactive | inactive | inactive | – | – | – |
| CO[C@]1(NC(=O)CSC(F)F)C(=O)N2C(C(=O)O)=C(CSc3nnnn3CCO)CO[C@H]21 | inactive | inactive | inactive | inactive | inactive | inactive | inactive | inactive | – | – | inactive | inactive | – | – |
| CCOC(=O)/C=C/C(=O)OCC | inactive | inactive | inactive | inactive | inactive | inactive | inactive | inactive | – | – | inactive | inactive | inactive | – |
| O=C(/C=C/c1ccc(O)c(O)c1)O[C@@H]1C[C@@](OC(=O)/C=C/c2ccc(O)c(O)c2)(C(=O)O)C[C@@H](O)[C@@H]1O | inactive | inactive | inactive | inactive | inactive | inactive | – | inactive | – | – | inactive | inactive | – | – |
| O=C(O)C[C@H](NC(=O)OCc1ccccc1)C(=O)O | inactive | inactive | inactive | inactive | inactive | inactive | inactive | inactive | inactive | inactive | inactive | inactive | – | – |
| CC(C)(c1ccccc1)c1ccccc1 | inactive | inactive | inactive | inactive | inactive | inactive | inactive | inactive | inactive | 45.1 µM (active) | inactive | – | – | – |
| O=C(Cn1ccnc1[N+](=O)[O-])NCCO | inactive | inactive | inactive | inactive | inactive | inactive | inactive | inactive | inactive | inactive | inactive | inactive | – | – |
| CC(C)=CCC/C(C)=C/CC/C(C)=C/CCC(=O)OC/C=C(\C)CCC=C(C)C | inactive | inactive | inactive | inactive | inactive | inactive | inactive | inactive | inactive | inactive | inactive | inactive | inactive | – |
| CCOC(=O)c1ccc(O)c(O)c1 | inactive | inactive | inactive | inactive | inactive | inactive | – | inactive | inactive | – | inactive | inactive | – | – |
| CC=C(Cl)Cl | inactive | inactive | inactive | inactive | inactive | inactive | inactive | inactive | inactive | inactive | inactive | inactive | – | – |
| Nc1ncnc2c1ncn2[C@H]1CC[C@@H](CO)O1 | inactive | inactive | inactive | inactive | inactive | – | – | inactive | inactive | inactive | inactive | inactive | – | – |
| CCC(=O)C1CC(C(C)C)CC=C1C (stereo not given) | inactive | inactive | inactive | inactive | inactive | inactive | inactive | inactive | inactive | inactive | inactive | inactive | inactive | – |
| CN1C(C(=O)Nc2ccccn2)=C(O)c2sccc2S1(=O)=O | inactive | inactive | inactive | inactive | 29.8 µM (active) | – | inactive | inactive | inactive | inactive | inactive | inactive | – | – |
| Clc1cc(Cl)nc(Cl)n1 | inactive | inactive | inactive | inactive | inactive | inactive | inactive | inactive | inactive | inactive | inactive | inactive | – | – |
| C=C1c2cccc(O)c2C(O)=C2C(=O)[C@]3(O)C(O)=C(C(N)=O)C(=O)[C@@H](N(C)C)[C@@H]3[C@@H](O)[C@H]12 | inactive | inactive | inactive | inactive | inactive | inactive | inactive | inactive | inactive | inactive | inactive | inactive | inactive | inactive |
| CCn1cc(C(=O)O)c(=O)c2cc(F)c(N3CCNCC3)cc21 | inactive | inactive | inactive | inactive | inactive | inactive | inactive | inactive | – | – | inactive | inactive | – | – |
| CN(C)CCN1C(=O)c2ccccc2N(C)c2ccccc21 | inactive | inactive | inactive | inactive | inactive | – | inactive | inactive | inactive | 26.6 µM (active) | inactive | inactive | – | – |
| Cc1[nH]cnc1CN1CCc2c(c3ccccc3n2C)C1=O | inactive | inactive | inactive | inactive | inactive | inactive | inactive | inactive | inactive | inactive | inactive | inactive | – | – |
| CCCCCCC(C)(C)C(=O)O | inactive | inactive | inactive | inactive | inactive | – | inactive | inactive | inactive | inactive | inactive | inactive | inactive | inactive |
| CN1C(=O)OC(C)(C)C1=O | inactive | inactive | inactive | inactive | inactive | inactive | – | inactive | inactive | inactive | inactive | inactive | inactive | inactive |
| CCC(OCCCOC)OC(C)=O (stereo not given) | inactive | inactive | inactive | inactive | inactive | inactive | inactive | inactive | – | – | inactive | inactive | – | – |
